Inconclusive results are not listed. The source made the active and inactive calls. Rule for the calls, unless noted: active = hit-call score of the fitted dose curve at least 0.9, where 1 is the maximum; inconclusive = response in the unintended direction; inactive = score below 0.9.
Key:
[1] = ATG_TCF_b_cat_CIS: Attagene CIS-FACTORIAL HepG2 Assay for human T-Cell-Factor with beta-catenin (TCF/b-cat) (AID 2282965; active = hit-call score of the fitted dose curve at least 0.9, where 1 is the maximum; inactive = score below 0.9); settings: HepG2 TCF/beta-catenin cis-reporter transcription, actives raise or lower the signal
In short: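 HepG2, transient MRTU transfection, cis-element-driven reporters (endogenous TFs). 24 h compound exposure. Readout: reporter mRNA by RT-PCR + 6-FAM primer extension, HpaI digest, capillary electrophoresis. Gain/loss fit vs DMSO baseline.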

[2] = ATG_TAL_CIS: Attagene CIS-FACTORIAL HepG2 Assay for human TAL Basal Promoter (AID 2282966; active = hit-call score of the fitted dose curve at least 0.9, where 1 is the maximum; inactive = score below 0.9;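 note: background control endpoint measuring basal TAL promoter reporter mRNA not a specific factor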); settings: HepG2 Attagene cis-factorial TAL promoter reporter; actives raise or lower the signal
In short: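 In this cell-based multiplex, HepG2 liver cells bearing cis-promoter reporter constructs are dosed for 24 hours. Total RNA is reverse-transcribed and amplified, labelled fragments are sized by capillary electrophoresis, and signal changes are fitted bidirectionally versus DMSO.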

[3] = ATG_TGFb_CIS: Attagene CIS-FACTORIAL HepG2 Assay for human Transforming Growth Factor (TGF) (AID 2282967; active = hit-call score of the fitted dose curve at least 0.9, where 1 is the maximum; inactive = score below 0.9); settings: HepG2 Attagene CIS TGFb reporter, mRNA transcription; actives raise or lower the signal
In short: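 Bidirectional fitting relative to DMSO gave the endpoint. Underlying data: reporter mRNA from HepG2 cells carrying transiently transfected cis-regulated reporter constructs, harvested 24 h after dosing and analyzed by RT-PCR and capillary electrophoresis.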

[4] = target: Nuclear receptor subfamily 1 group I member 3 (Homo sapiens) (UniProt Q14994); assay: ATG_CAR_TRANS: Attagene TRANS-FACTORIAL HepG2 Assay for human Constitutive Androstane Receptor (CAR) (AID 2282969); settings: HepG2 Attagene TRANS-FACTORIAL CAR reporter;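 note: activators raise reporter mRNA above DMSO so AC50 marks induction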
Nuclear receptor subfamily 1 group I member 3 (Homo sapiens), sequence (Q14994 whole entry, looked up, the tested form may be a part): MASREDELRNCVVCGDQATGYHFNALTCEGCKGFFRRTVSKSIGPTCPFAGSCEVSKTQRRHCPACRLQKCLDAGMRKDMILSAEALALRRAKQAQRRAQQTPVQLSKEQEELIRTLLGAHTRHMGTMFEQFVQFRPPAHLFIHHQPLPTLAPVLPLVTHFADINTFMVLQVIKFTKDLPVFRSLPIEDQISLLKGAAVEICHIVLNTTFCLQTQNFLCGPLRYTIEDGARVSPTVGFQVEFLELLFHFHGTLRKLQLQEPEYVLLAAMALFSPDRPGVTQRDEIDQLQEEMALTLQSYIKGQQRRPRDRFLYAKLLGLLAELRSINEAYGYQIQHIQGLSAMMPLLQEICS
In short: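 HepG2 cells transiently transfected with GAL4-UAS reporter units; TRANS format reads activity of exogenous chimeric NR-Gal4 protein. After 24 h dosing, reporter mRNA quantified by RT-PCR, 6-FAM labelling and capillary electrophoresis; gain of signal fitted against DMSO.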

[5] = target: Estrogen receptor (Homo sapiens) (UniProt P03372); assay: ATG_ERa_TRANS: Attagene TRANS-FACTORIAL HepG2 Assay for human Estrogen Receptor alpha (ERa) (AID 2282970); settings: HepG2 Attagene TRANS ERa GAL4 reporter, mRNA
Estrogen receptor (Homo sapiens), sequence (P03372 whole entry, looked up, the tested form may be a part): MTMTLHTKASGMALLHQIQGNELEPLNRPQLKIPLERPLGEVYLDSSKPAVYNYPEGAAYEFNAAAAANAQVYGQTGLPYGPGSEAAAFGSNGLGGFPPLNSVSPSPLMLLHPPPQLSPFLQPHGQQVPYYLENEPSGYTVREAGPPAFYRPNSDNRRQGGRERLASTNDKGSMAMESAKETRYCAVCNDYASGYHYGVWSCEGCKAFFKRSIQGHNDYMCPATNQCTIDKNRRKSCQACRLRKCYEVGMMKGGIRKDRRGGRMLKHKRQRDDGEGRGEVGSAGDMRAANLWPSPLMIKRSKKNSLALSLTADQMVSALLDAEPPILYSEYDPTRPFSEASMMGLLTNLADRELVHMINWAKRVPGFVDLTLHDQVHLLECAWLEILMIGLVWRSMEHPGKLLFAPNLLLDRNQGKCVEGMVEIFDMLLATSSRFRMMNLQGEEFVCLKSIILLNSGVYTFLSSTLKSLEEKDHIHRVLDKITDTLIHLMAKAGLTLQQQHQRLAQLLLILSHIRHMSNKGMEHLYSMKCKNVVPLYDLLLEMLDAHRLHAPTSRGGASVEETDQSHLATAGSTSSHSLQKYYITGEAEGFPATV
In short: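 After 24 h of compound treatment, RNA from HepG2 cells bearing transfected GAL4-UAS reporter constructs is converted to cDNA, amplified and fluorescently labelled. Capillary electrophoresis resolves the ERa-linked reporter; DMSO serves as negative control.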

[6] = target: Glucocorticoid receptor (Homo sapiens) (UniProt P04150); assay: ATG_GR_TRANS: Attagene TRANS-FACTORIAL HepG2 Assay for human Glucocorticoid Receptor (GR) (AID 2282978); settings: HepG2 Attagene TRANS GR reporter, mRNA transcription;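 note: activators score as hits since higher reporter transcript over DMSO is fitted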
Glucocorticoid receptor (Homo sapiens), sequence (P04150 whole entry, looked up, the tested form may be a part): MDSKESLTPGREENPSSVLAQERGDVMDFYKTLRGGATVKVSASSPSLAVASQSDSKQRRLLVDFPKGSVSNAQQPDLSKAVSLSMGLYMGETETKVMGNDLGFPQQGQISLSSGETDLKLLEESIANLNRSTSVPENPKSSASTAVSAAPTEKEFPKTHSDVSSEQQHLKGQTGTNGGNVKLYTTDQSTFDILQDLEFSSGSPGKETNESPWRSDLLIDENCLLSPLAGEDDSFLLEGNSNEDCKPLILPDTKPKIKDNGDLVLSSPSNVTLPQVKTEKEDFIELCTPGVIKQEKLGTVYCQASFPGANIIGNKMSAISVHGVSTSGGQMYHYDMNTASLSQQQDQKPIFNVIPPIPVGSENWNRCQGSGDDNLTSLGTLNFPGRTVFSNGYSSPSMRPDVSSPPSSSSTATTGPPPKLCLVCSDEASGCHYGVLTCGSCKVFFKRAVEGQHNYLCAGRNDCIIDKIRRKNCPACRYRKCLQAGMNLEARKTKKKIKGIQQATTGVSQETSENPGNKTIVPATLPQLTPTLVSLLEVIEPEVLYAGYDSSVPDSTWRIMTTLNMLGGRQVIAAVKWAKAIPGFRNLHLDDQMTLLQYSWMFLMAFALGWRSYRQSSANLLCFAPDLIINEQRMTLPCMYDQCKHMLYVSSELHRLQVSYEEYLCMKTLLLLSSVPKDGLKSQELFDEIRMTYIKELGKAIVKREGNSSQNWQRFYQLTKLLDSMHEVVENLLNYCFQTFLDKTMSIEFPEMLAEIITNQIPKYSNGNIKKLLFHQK
In short: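 Reporter transcript levels, detected by fluorescence after RT-PCR and capillary electrophoresis, served as the endpoint. HepG2 cells bearing transfected GAL4-UAS reporters responsive to NR-GAL4 chimeras were incubated with compound 24 h; DMSO defined baseline.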

[7] = target: Oxysterols receptor LXR-alpha (Homo sapiens) (UniProt Q13133); assay: ATG_LXRa_TRANS: Attagene TRANS-FACTORIAL HepG2 Assay for human Liver X Receptor alpha (LXRa) (AID 2282980); settings: HepG2 Attagene TRANS reporter, LXRa transactivation
Oxysterols receptor LXR-alpha (Homo sapiens), sequence (Q13133 whole entry, looked up, the tested form may be a part): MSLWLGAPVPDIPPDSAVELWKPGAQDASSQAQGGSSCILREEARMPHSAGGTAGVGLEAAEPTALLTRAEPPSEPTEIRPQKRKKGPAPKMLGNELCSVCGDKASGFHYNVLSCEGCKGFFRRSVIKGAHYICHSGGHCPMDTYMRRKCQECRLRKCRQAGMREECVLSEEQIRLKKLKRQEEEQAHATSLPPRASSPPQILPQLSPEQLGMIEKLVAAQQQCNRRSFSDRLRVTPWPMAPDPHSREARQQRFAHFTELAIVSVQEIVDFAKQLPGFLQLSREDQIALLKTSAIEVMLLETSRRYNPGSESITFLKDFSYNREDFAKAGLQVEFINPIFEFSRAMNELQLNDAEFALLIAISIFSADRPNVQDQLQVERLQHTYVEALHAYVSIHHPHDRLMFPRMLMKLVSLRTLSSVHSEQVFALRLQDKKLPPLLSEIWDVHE
In short: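 Read-out: reporter transcript levels by RT-PCR plus capillary electrophoresis, fluorescence intensity. Transiently transfected HepG2, exogenous NR-GAL4 chimera, GAL4-UAS reporters; 24 h compound exposure. Activity = increase over DMSO negative control.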

[8] = target: Oxysterols receptor LXR-beta (Homo sapiens) (UniProt P55055); assay: ATG_LXRb_TRANS: Attagene TRANS-FACTORIAL HepG2 Assay for human Liver X Receptor beta (LXRb) (AID 2282981); settings: HepG2 Attagene TRANS GAL4-LXRb reporter, mRNA
Oxysterols receptor LXR-beta (Homo sapiens), sequence (P55055 whole entry, looked up, the tested form may be a part): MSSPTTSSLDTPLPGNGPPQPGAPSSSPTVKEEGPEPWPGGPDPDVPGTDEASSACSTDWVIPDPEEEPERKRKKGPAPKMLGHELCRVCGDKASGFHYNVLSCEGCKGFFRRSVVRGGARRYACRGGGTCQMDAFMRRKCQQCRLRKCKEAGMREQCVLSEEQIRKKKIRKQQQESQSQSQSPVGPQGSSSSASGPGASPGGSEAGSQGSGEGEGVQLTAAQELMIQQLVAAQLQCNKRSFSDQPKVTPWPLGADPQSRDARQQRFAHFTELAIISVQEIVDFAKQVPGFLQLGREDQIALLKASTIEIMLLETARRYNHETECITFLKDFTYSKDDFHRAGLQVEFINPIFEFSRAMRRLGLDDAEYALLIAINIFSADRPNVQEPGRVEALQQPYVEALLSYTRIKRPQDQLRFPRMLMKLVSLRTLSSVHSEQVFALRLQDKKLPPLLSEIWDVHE
In short: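 HepG2 cells transiently transfected with GAL4-UAS reporter units for chimeric NR-Gal4 proteins, dosed for 24 h. Reporter transcripts measured by RT-PCR and capillary electrophoresis; gain-of-signal fitting relative to DMSO.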

[9] = target: Hepatocyte nuclear factor 4-alpha (Homo sapiens) (UniProt P41235); assay: ATG_HNF4a_TRANS: Attagene TRANS-FACTORIAL HepG2 Assay for human Hepatocyte Nuclear Factor 4 alpha (HNF4a) (AID 2282982); settings: HepG2 HNF4a transactivation reporter, mRNA readout
Hepatocyte nuclear factor 4-alpha (Homo sapiens), sequence (P41235 whole entry, looked up, the tested form may be a part): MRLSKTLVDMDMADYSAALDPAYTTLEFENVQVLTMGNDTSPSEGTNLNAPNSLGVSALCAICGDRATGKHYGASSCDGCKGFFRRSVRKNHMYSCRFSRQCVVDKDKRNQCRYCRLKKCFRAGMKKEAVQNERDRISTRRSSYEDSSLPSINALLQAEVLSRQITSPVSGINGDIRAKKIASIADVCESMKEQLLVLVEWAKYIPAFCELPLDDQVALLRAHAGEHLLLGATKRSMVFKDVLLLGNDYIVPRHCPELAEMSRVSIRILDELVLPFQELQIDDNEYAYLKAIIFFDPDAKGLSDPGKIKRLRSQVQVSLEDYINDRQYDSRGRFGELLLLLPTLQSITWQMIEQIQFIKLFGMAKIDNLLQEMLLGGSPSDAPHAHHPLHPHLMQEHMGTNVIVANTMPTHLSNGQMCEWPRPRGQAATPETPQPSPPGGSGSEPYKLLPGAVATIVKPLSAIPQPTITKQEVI
In short: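 HepG2 cells transiently transfected with HNF4a-Gal4 chimera and GAL4-UAS reporter units, dosed for 24 h. Reporter mRNA measured by RT-PCR, fluorescent primer extension and capillary electrophoresis; gain-of-signal fitted relative to DMSO.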

[10] = ATG_M_06_TRANS: Attagene TRANS-FACTORIAL HepG2 Assay for M06 Transcription Factor (Internal Marker) (AID 2282983); settings: HepG2 Attagene TRANS M06 internal marker reporter
In short: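 After a 24 h chemical treatment of transfected HepG2, RNA underwent DNase I treatment, reverse transcription and reporter-specific PCR; labelled, HpaI-digested products were sized by capillary electrophoresis. Signal increase relative to DMSO defined activity.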

[11] = target: Nuclear receptor subfamily 4 group A member 2 (Homo sapiens) (UniProt P43354); assay: ATG_NURR1_TRANS: Attagene TRANS-FACTORIAL HepG2 Assay for human Nuclear Receptor Related Protein 1 (NURR1) (AID 2282985); settings: HepG2 Attagene TRANS reporter, mRNA readout
Nuclear receptor subfamily 4 group A member 2 (Homo sapiens), sequence (P43354 whole entry, looked up, the tested form may be a part): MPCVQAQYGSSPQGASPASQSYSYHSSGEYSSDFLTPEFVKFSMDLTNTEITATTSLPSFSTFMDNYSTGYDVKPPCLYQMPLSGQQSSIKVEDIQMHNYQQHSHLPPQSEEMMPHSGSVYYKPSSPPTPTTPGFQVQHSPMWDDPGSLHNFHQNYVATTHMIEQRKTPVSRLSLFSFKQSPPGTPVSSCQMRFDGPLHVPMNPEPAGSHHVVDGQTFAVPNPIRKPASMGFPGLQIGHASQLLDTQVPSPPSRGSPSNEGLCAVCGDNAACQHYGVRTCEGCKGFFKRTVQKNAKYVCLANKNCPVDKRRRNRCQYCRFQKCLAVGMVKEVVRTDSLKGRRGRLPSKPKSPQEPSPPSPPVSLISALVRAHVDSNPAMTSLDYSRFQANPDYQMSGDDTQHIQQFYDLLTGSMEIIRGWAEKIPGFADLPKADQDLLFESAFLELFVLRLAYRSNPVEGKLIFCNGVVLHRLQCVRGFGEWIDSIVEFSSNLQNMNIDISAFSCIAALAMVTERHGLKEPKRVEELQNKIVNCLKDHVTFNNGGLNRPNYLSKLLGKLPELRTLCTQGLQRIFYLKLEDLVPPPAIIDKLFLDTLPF
In short: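 HepG2 cells transiently transfected with NURR1-Gal4 chimera and GAL4-UAS reporter units; after 24 hr compound exposure, reporter mRNA quantified by RT-PCR and capillary electrophoresis; gain of signal fitted against DMSO.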

[12] = target: Transcriptional activator Myb (Homo sapiens) (UniProt P10242); assay: ATG_Myb_CIS: Attagene CIS-FACTORIAL HepG2 Assay for human Myeloblastosis (Myb) Proto-Oncogene Transcription Factor (AID 2282986; active = hit-call score of the fitted dose curve at least 0.9, where 1 is the maximum; inactive = score below 0.9); settings: HepG2 Attagene CIS-FACTORIAL Myb reporter transcription; actives raise or lower the signal
Transcriptional activator Myb (Homo sapiens), sequence (P10242 whole entry, looked up): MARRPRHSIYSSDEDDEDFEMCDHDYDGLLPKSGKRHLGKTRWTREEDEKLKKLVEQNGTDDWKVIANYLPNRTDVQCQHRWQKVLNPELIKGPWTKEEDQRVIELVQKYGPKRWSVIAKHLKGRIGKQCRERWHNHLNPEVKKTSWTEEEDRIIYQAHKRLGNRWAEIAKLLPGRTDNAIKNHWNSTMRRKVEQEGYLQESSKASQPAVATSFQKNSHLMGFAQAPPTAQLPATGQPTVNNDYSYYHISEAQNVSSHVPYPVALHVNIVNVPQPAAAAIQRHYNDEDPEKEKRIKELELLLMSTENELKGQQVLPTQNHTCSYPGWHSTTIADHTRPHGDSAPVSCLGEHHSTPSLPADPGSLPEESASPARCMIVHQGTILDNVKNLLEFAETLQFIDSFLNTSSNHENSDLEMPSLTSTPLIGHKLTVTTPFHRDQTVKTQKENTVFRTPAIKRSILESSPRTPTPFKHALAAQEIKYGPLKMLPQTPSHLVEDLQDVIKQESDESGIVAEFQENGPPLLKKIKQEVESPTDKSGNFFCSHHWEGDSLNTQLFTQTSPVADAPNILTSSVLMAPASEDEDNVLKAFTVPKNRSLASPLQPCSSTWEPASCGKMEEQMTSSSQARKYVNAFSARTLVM
In short: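 Transiently transfected HepG2 cells, treated 24 h. Reporter mRNA quantified by RT-PCR/capillary electrophoresis; bidirectional fit relative to DMSO.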

[13] = target: X-box-binding protein 1 (Homo sapiens) (UniProt P17861); assay: ATG_Xbp1_CIS: Attagene CIS-FACTORIAL HepG2 Assay for human X-box Binding Protein 1 (XBP1) (AID 2282972; active = hit-call score of the fitted dose curve at least 0.9, where 1 is the maximum; inactive = score below 0.9); settings: HepG2 XBP1 cis-element reporter, Attagene multiplex; actives raise or lower the signal
X-box-binding protein 1 (Homo sapiens), sequence (P17861 whole entry, looked up, the tested form may be a part): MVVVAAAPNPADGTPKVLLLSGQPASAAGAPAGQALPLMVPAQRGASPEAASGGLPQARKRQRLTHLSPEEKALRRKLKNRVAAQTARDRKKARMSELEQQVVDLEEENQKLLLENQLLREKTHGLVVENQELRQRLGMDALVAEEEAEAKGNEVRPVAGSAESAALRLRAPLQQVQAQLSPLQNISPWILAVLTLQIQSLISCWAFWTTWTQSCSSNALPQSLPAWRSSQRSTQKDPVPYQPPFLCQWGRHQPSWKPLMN
In short: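 Fluorescence-labelled cDNA fragments from reporter transcripts, separated by capillary electrophoresis, give the signal. Source: HepG2 cells transfected with promoter-driven reporter units, harvested 24 h post-dose. DMSO served as reference for bidirectional curve fitting.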

[14] = ATG_M_19_TRANS: Attagene TRANS-FACTORIAL HepG2 Assay for M19 Transcription Factor (Internal Marker) (AID 2282974); settings: HepG2 Attagene TRANS-FACTORIAL M19 internal marker reporter
In short: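 Reporter mRNA induction was measured in transfected HepG2 cells 24 h after dosing. Endpoint fitted upward relative to DMSO and serves as a background control within the multiplexed TRANS panel.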

[15] = ATG_M_32_TRANS: Attagene TRANS-FACTORIAL HepG2 Assay for M32 Transcription Factor (Internal Marker) (AID 2282984); settings: HepG2 Attagene TRANS M32 internal marker reporter;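 note: transcript level of a background control reporter unit measured by RT-PCR and capillary electrophoresis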
In short: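 HepG2 cells transiently transfected with GAL4-UAS reporter units, dosed for 24 hours. Reporter mRNA quantified by RT-PCR, 6-FAM labelling, HpaI digestion and capillary electrophoresis; internal-marker signal fitted upward relative to DMSO.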

[16] = target: Steroid hormone receptor ERR1 (Homo sapiens) (UniProt P11474); assay: ATG_ERRa_TRANS: Attagene TRANS-FACTORIAL HepG2 Assay for human Estrogen-Related Receptor alpha (ERRa) (AID 2282971); settings: HepG2 Attagene TRANS reporter, ERRa transactivation
In short: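 Transfected HepG2, 24 h dosing, ERRa-Gal4 chimera driving GAL4-UAS reporter. Readout: reporter mRNA via RT-PCR plus capillary electrophoresis (fluorescence). Positive direction vs DMSO control.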

[17] = target: Estrogen-related receptor gamma (Homo sapiens) (UniProt P62508); assay: ATG_ERRg_TRANS: Attagene TRANS-FACTORIAL HepG2 Assay for human Estrogen-Related Receptor gamma (ERRg) (AID 2282977); settings: HepG2 Attagene TRANS reporter, ERRg transactivation;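 note: hits increase reporter signal over DMSO so potencies reflect activators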
In short: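 Transfect HepG2 with multiple GAL4-UAS reporter transcription units; dose chemicals 24 h; isolate RNA, reverse-transcribe with oligo(dT), PCR-amplify, label with 6-FAM, digest with HpaI; size fragments by capillary electrophoresis. DMSO serves as negative control.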

[18] = target: Bile acid receptor (Homo sapiens) (UniProt Q96RI1); assay: ATG_FXR_TRANS: Attagene TRANS-FACTORIAL HepG2 Assay for Farnesoid X Receptor (FXR) (AID 2282979); settings: HepG2 Attagene TRANS FXR-GAL4 reporter transcription;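 note: hits raise reporter mRNA above DMSO so AC50 marks FXR activation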
In short: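 Read-out: fluorescent reporter transcripts quantified by capillary electrophoresis after RT-PCR of total RNA. Source cells were HepG2 transiently carrying chimeric NR-GAL4 plus GAL4-UAS reporter units, dosed 24 h. Activity fitted upward relative to DMSO baseline.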

Measured: AC50

C=CC(=O)O[C@H]1C[C@@H]2CC[C@@]1(C)C2(C)C
active: [4] 162 µM | [5] 100 µM
not listed: [13] | [14] | [15] | [16] | [17] | [18]
inactive: all other assays above

O=c1c(O)c(-c2ccc(O)cc2O)oc2cc(O)cc(O)c12
active: [5] 59.4 µM
not listed: [10] | [11] | [12] | [16] | [17] | [18]
inactive: all other assays above

COc1ccc(C(=O)/C(Br)=C\C(=O)O)cc1
not listed: [4] | [6] | [7] | [14]
inactive: all other assays above

CCOC(=O)c1ccc(C)cc1
not listed: [4] | [6] | [13] | [14] | [15] | [17] | [18]
inactive: all other assays above

C=Cc1cccc(C)c1
not listed: [7] | [8] | [9] | [11] | [16] | [17] | [18]
inactive: all other assays above

From PubChem BioAssay (EPA / NIEHS)
